Test in all cases: NCI-60 one-dose screen, 48 h (100 = growth as untreated, 0 = no growth, -100 = all killed)
Details in all cases: 10 µM unless noted

The test system of experiment [1] is HCT-15 colon.
Experiment [2] has as its system HT29 colon.
Experiment [3] has as its system SNB-75 CNS.
For experiment [4], the system named is U251 CNS.
The test system of experiment [5] is PC-3 prostate.
The test system of experiment [6] is SK-MEL-5 melanoma.
Experiment [7] relates to UACC-62 melanoma.
The subject of experiment [8] is LOX IMVI melanoma.
The test system of experiment [9] is SK-MEL-28 melanoma.
The subject of experiment [10] is SK-MEL-2 melanoma.
Experiment [11] relates to EKVX NSCLC.
Experiment [12] concerns SN12C renal.
The subject of experiment [13] is UO-31 renal.
Experiment [14] deals with TK-10 renal.
In experiment [15] the test system is ACHN renal.
For experiment [16], the system named is CAKI-1 renal.
Experiment [17] deals with A498 renal.
Experiment [18] deals with CCRF-CEM leukemia.
Experiment [19] has as its system MOLT-4 leukemia.

Compounds without any hit were thinned out: in the full panel of roughly 83,000, 20% have a hit.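 Activity criterion: percent growth below 10, measured after cells in 96-well plates were exposed to a single compound concentration for 48 hours.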 Unmarked numbers belong to inactive results. Calls of active or inactive are those of the source.

As for `O=C(c1ccncc1)N1N=C(c2ccc(Cl)cc2)C[C@H]1c1cn(-c2ccccc2)nc1-c1ccccc1`, the growth in [1] was 82.4%; in [2], 104%; in experiment [3], 72.7%; in experiment [4], 61.1%; in [5], 79.5%; in experiment [6], 90.7%. The growth was 91.7% in experiment [7]; 79.9% in experiment [8]; 96% in experiment [9]; 110% in experiment [10]; 87.2% in experiment [11]; 86.6% in experiment [12]. The growth was 90.1% in experiment [13]; 109% in [14]; 70.8% in experiment [15]; 65.4% in experiment [16]; 102% in experiment [17]; 78.9% in [18].

With `CC1OC(n2c3ccccc3c3c4c(c5c6ccccc6[nH]c5c32)C(=O)N(CCN2CCCC2)C4=O)CC(O)C1O` (centres undefined), the growth is 10.7% in [1]; -49.9% (active) in [2]; 12.1% in [3]; 37.9% in experiment [4]; 33.2% in [5]; 61.3% in [6]. Besides, the growth in [7] is 67.7%; in experiment [8], 25.3%; in experiment [9] it was 91.4%; in [10] it was 86.5%; in experiment [11] it was 57%; in [12], 42%. Moreover, the growth in [13] is 44.5%; in experiment [14], 68.9%; in experiment [15], 16.6%; in [16], 20.1%; in [17], 55.5%; in experiment [18], 27.2%. In addition, in experiment [19], the growth was 11.3%.

With `CCSc1oc(-c2ccccc2)nc1[P+](c1ccccc1)(c1ccccc1)c1ccccc1`, the growth is 6.09% (active) in experiment [1]; 1.21% (active) in [2]; 2.74% (active) in [3]; 15.2% in experiment [4]; -1.59% (active) in experiment [5]; -91.8% (active) in experiment [6]. Further, the growth in [7] is -0.29% (active); in [8] it was -84.9% (active); in experiment [9], 29.8%; in experiment [10], -9.57% (active); in experiment [11], 11%; in experiment [12], 3.37% (active). In addition, the growth in [13] was -31.3% (active); in experiment [14] it was 24.1%; in experiment [15], -5.44% (active); in [16] it was 1.2% (active); in experiment [17], -32.8% (active); in experiment [18], 11.1%. The growth in experiment [19] is 1.34% (active).

As to `COCCOc1cc2ncnc(N3CCN(c4ncc(S(=O)(=O)N5CCCCC5)cn4)CC3)c2cc1OCCOC`, the growth in experiment [1] is 89.9%; in experiment [2], 109%; in experiment [3] it was 110%; in experiment [4], 97.7%; in experiment [5], 88.7%; in [6], 102%. For the same compound, the growth in [7] was 95.3%; in experiment [8], 87.4%; in experiment [9] it was 112%; in experiment [10], 105%; in experiment [11], 104%; in experiment [12], 104%. For the same compound, the growth in experiment [13] was 78.1%; in experiment [14] it was 106%; in experiment [15] it was 115%; in [16], 101%; in experiment [18] it was 84.5%; in [19], 91.9%.

As to `COc1ccc(CN2c3ccccc3Sc3ccccc32)cc1F`, the growth is 15.9% in experiment [1]; -4.41% (active) in experiment [2]; 45.1% in [3]; 20.1% in experiment [4]; 21.2% in experiment [5]; 22.3% in experiment [6]. Further, the growth is 28.5% in experiment [7]; 39.9% in experiment [8]; 56.8% in [9]; 39.8% in experiment [10]; 34.4% in experiment [11]; 45.2% in experiment [12]. In addition, the growth in [13] was 45.6%; in experiment [14], 47.4%; in experiment [15], 41.8%; in experiment [16], 54.4%; in [17], -1.48% (active); in experiment [18] it was 22.1%. The growth in [19] is 27.3%.

Consider `COc1cc2c(c(OC)c1OC)CCC(c1cccc(C(=O)Nc3cccc(Cl)c3)c1)O2` (centres undefined), for which the growth in [1] was 75.2%; in [2] it was 63.6%; in [3] it was 63.7%; in experiment [4], 72.4%; in [5], 34%; in experiment [6], 63%. The growth in [7] is 53.4%; in experiment [8] it was 65.2%; in experiment [9], 78.1%; in [10] it was 58.3%; in experiment [11] it was 64.2%; in [12] it was 50%. Moreover, the growth was 40.8% in experiment [13]; 70.4% in [14]; 65.4% in [15]; 84.8% in experiment [16]; 6.84% (active) in [17]; 37.8% in [18]. Moreover, the growth in experiment [19] was 30.4%.

For the compound `COc1ccc(C2=C(Br)C(=O)c3nc(C)ccc3C2=O)cc1`, the growth in experiment [1] is 93.1%; in experiment [2] it was 110%; in [3], 93.8%; in [5], 80%; in experiment [6] it was 91.6%; in [7], 88.5%. Further, the growth in experiment [8] was 95.4%; in experiment [9] it was 107%; in experiment [10], 102%; in experiment [11], 94.4%; in [12], 92.8%; in [13] it was 69.9%. Moreover, the growth was 71.7% in [14]; 17% in experiment [15]; 81.2% in experiment [16]; 88.7% in [17]; 30.1% in [18]; 41.4% in experiment [19].

Regarding `CCc1ccccc1-n1c(-c2ccc(OC)cc2)cc(-c2ccc(OC)cc2)c(C#N)c1=O`, the growth was 106% in [1]; 110% in [2]; 2.64% (active) in experiment [3]; 60.9% in [4]; 89.5% in experiment [5]; 102% in experiment [6]. Further, the growth in experiment [7] is 81.6%; in [8] it was 95%; in experiment [9] it was 98.7%; in [10], 90.2%; in experiment [11] it was 94.1%; in experiment [12] it was 89.8%. For the same compound, the growth was 88.3% in experiment [13]; 97.2% in experiment [14]; 61.6% in [15]; 77.9% in experiment [16]; 69.5% in experiment [17]; 127% in experiment [18]. For the same compound, the growth in experiment [19] is 133%.

The record behind these values is PubChem BioAssay (NCI).
